# Source: PubChem
# CCT modulator = modulators of cytosolic chaperonin (CCT/TRiC) activity. purified chaperonin ATPase assay, HTRF ADP detection, 30 min. activity change, % (concentration not given with the values), hits read low. actives 0.3% (n = 360,000). AID 651819; in the data active means activity change below about -30%; further: on the % scale 0 is the no-effect control and ±100 the full control effect
#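 TRiC (40 or 20 nM final, by batch activity) in 30 mM Tris pH 7.4, 100 mM KCl, 5 mM MgCl2, 1 mM DTT was treated with compound at 76 uM single dose, then 10 uM ATP, 30 min at 37 °C. ADP was read by HTRF Transcreener.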
# GLS inhibitor = inhibitors of human glutaminase (GLS); O94925; GLS enzymatic activity, qHTS titration; Potency, µM (titrated, usually from 45.5 µM), for inactives: top-dose activity change, negative = inhibition, actives largely listed as inhibitors; actives 0.21% (n = 410,000); AID 624170; further: potency means the concentration at half of the fitted maximal effect; on the % scale 0 is the no-effect control and ±100 the full control effect
#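 hKGA; 45 mM KH2PO4 pH 8.2 + 0.02% Tween-20; cpd via pin tool; 1 mM Gln soln; GluOx/HRP/Amplex Red; RT 30 min; fluor. t0 & final.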
# GRP78 ERSR act = ER stress response induction in glioma; U87-MG GRP78 promoter luciferase reporter, 16 h; Potency, µM, without a hit: top-dose activation, actives largely listed as activators; actives 0.02% (n = 420,000); AID 602332; further: potency means the concentration at half of the fitted maximal effect; series mostly up to about 76 µM; % of control where 0% means no effect; nearly all actives have a fitted effect of over 35% in size
#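 Stably transfected U87-MG human glioma cells carrying a GRP78-based luminescent sensor were seeded at 1000 cells/well, pin-dosed with compounds and incubated 16 h. Luciferase reagent was then added, and end-point luminescence was read after 10 min at room temperature.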
# Akt phos inh = Akt phosphorylation inhibition. activity change, % for hits at 50 µM. AID 651550. actives 0.32% (n = 360,000). Neuro2A IGF-stimulated pAkt S473 HTRF, 20 min; hits give low values; in the data active means activity change below about -80%; inconclusive means mostly about -51% to -80%; further: on the % scale 0 is the no-effect control and ±100 the full control effect
#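 Neuro2A cells (4,500/well, DMEM with 0.5% FBS) were treated with compound at a single 50 µM final concentration, stimulated with 6 nM IGF for 20 min at 37 °C, and lysed. Phospho-Akt Ser473 was read by HTRF as 665/615 ratio ×10^4.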
# mIDH1 inhibitor = human IDH1 R132H inhibition | O75874 | IDH1-R132H enzyme, NADPH consumption, diaphorase/resazurin fluorescence | Potency, µM (doses to about 76.6 µM), inactives show at the highest dose activity change, negative = inhibition, most hits filed as inhibitors | actives 0.093% (n = 390,000) | AID 602179; further: potency means the concentration at half of the fitted maximal effect; on the % scale 0 is the no-effect control and ±100 the full control effect; nearly all actives have a fitted effect of over 65% in size
# Target sequence (O75874 whole entry R132H, stated change not applied): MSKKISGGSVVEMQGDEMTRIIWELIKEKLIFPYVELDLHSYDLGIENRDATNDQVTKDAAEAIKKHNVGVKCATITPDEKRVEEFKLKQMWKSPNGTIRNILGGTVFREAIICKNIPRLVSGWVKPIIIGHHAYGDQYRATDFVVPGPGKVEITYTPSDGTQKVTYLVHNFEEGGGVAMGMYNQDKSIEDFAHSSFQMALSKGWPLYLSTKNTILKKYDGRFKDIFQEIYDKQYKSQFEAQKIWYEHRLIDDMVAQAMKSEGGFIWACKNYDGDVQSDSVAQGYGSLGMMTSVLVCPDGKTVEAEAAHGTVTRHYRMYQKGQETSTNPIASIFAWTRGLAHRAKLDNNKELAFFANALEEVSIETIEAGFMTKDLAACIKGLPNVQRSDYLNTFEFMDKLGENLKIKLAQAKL
#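 IDH1-R132H (0.5 ug/mL) preincubated 30 min with compound, then NADPH (0.016 mM) and alpha-KG (2 mM) added; 80 min at RT, pH 7.5. Remaining NADPH coupled via diaphorase/resazurin to fluorescence (540/590 nm); concentration-response curves normalized to no-enzyme control.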
# MmCpn inh = blocks the Methanococcus maripaludis chaperonin Mm-Cpn; Potency, µM (doses to about 76.9 µM), for inactives: top-dose activity, negative = inhibition, actives largely listed as inhibitors; purified Mm-Cpn ATPase, ADP Transcreener TR-FRET; AID 504842; actives 0.031% (n = 330,000); further: potency means the concentration at half of the fitted maximal effect; on the % scale 0 is the no-effect control and ±100 the full control effect; nearly all actives have a fitted effect of over 80% in size
#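 ATPase turnover read by TR-FRET ADP competition (Eu cryptate antibody/ADP-d2, 665/590 nm): 10uM ATP final, 25nM Mm-CPN final, 30 min 37degC after 10-min compound preincubation, pH 7.4 Tris/KCl/MgCl2/DTT buffer.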
# Resorufin autofl = autofluorescence interference, mutant IDH1 hit counter-screen; shares compounds with mIDH1 inhibitor; Resorufin detection reagent fluorescence interference, cell-free; 750 tested, under 10 active; inhibition of signal, % at 51.2 µM;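 further: 0% = wells with normal resorufin and full inhibition = wells lacking resorufin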
# IDH1 WT = wild-type IDH1 (human) inhibition counterscreen; shares compounds with mIDH1 inhibitor; WT IDH1 enzyme, NADPH diaphorase/resazurin fluorescence; Potency, µM (highest dose often 115 µM), for the others: top-dose activity change, negative = inhibition, most hits filed as inhibitors; actives 9% (n = 750); AID 623995;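 further: potency means the concentration at half of the fitted maximal effect; 0% = full WT IDH1 enzyme control and full inhibition = no enzyme wells; nearly all actives have a fitted effect of over 55% in size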
# Target sequence (O75874 whole entry, looked up): as the sequence (O75874 whole entry R132H, stated change not applied) above, with H132R counted along it
# mIDH1 confirm = mutant IDH1 (human) inhibition, confirmed; shares compounds with mIDH1 inhibitor; AID 624002; IDH1 R132H enzyme, NADPH diaphorase/resazurin fluorescence; actives 83% (n = 750); Potency, µM (titrated, usually from 76.6 µM), inactives show at the highest dose activity change, negative = inhibition, actives largely listed as inhibitors; further: potency means the concentration at half of the fitted maximal effect; nearly all actives have a fitted effect of over 50% in size
# * marks the source's active call; other numbers are inactive results; i = inactive; ? = inconclusive; · = no result shown; ! = not confirmed by another sample. Most compounds without a hit are left out; they make up all but 0.85% or so of the library. Unless noted, the call rests on the fitted dose curve; in most records, active means well fitted curve in the direction sought with a large enough effect; inconclusive means small, poorly fitted or top-dose-only effect, or another doubt; inactive means no such curve, though single readings can be large; an effect the other way counts as inactive or inconclusive.
SMILES,CCT modulator,GLS inhibitor,GRP78 ERSR act,Akt phos inh,mIDH1 inhibitor,MmCpn inh,Resorufin autofl,IDH1 WT,mIDH1 confirm
COC(=O)[C@@]12CCCCN1[C@H](c1ccc(-c3ccc4c(c3)OCO4)c(OC)c1)[C@@H]1C(=O)N(C)C(=O)[C@@H]12,-1,1%,-3%,i,?,-3%,10,3%,11µM*
CCc1ccc(N(C(=O)c2ccco2)C(C(=O)NC2CCCC2)c2ccco2)cc1 (configuration not stated),-2,1%,2%,i,?,·,-7,-7%,40µM*
C=CCN1C(=O)/C(=C\c2cccc(OC(=O)c3ccco3)c2)SC1=S,-1,0%,0%,i,-8%,-1%,·,·,·
CCCN1CCC(NC(=O)Nc2cc(Cl)ccc2OC)CC1,-2,2%,-3%,i,3%,0%,·,·,·
O=C1CC(CC(=O)N2CC3CCCC2C3)(c2cccc(F)c2)C(=O)N1Cc1cccnc1 (configuration not stated),·,·,0%,·,·,·,·,·,·
CC1(c2ccccc2)O[C@@H]2C[C@H]3[C@@H]4CCC5=CC(=O)C=C[C@]5(C)[C@@]4(F)[C@@H](O)C[C@]3(C)[C@]2(C(=O)CO)O1 (some centres not stated),-1,0%,-5%,i,29µM*,-1%,-6,-14%,5µM*
CC(=O)Nc1ccc(N(C(=O)Cc2c[nH]c3ccccc23)C(C(=O)NC2CCCCC2)c2ccco2)cc1 (configuration not stated),-1,-2%,-5%,i,-1%,1%,·,·,·
Cc1cc(C)cc(N(CC(=O)Nc2ccc(C(F)(F)F)cc2)S(=O)(=O)c2c(C)[nH]c(=O)[nH]c2=O)c1,-1,12%,?,i,10µM*!,-2%,8,45µM*,32µM*
Cc1cc(=O)[nH]c(SCC(=O)Nc2ncc(S(=O)(=O)c3ccc([N+](=O)[O-])cc3)s2)n1,-3,5%,3%,i,?,-2%,4,?,-17%
CCCn1c(=N)c(S(=O)(=O)c2ccccc2)cc2c(=O)n3ccccc3nc21,1,-14%,-2%,i,40µM*,-6%,4,7%,20µM*
O=C(O)CCCCCN1C(=O)/C(=C/c2cn(-c3ccccc3)nc2-c2cccs2)SC1=S,-1,3%,-2%,i,?,·,-2,1%,35µM*
O=C1CCSC2(C(=O)N(Cc3ccc(F)cc3)c3ccccc32)N1c1ccc(F)c(F)c1 (configuration not stated),·,-4%,?,·,40µM*,·,-5,-7%,14µM*
Cc1ccc(C)c(N(C(=O)c2ccco2)C(C(=O)NC2CCCC2)c2ccco2)c1 (configuration not stated),-3,9%,-3%,i,46µM*,-5%,-4,13%,20µM*
COc1ccc(C(C(=O)Nc2ccc(C(C)C)cc2)N(Cc2ccco2)C(=O)CC2NC(=O)NC2=O)cc1 (configuration not stated),1,-3%,0%,i,?,-1%,-10,-6%,32µM*
O=c1cc(CCl)[nH]c2nc3ccccc3n12,1,3%,?,i,18%,-1%,·,·,·
COC(=O)C1CCCCN1Cc1ccc2c(c1)CN(C1CCSCC1)CCO2 (configuration not stated),·,·,-4%,·,·,·,·,·,·
Cc1ccc(-c2csc(NC(=O)C3CCN(S(=O)(=O)c4cccs4)CC3)n2)cc1,-1,-8%,-5%,i,3%,-7%,·,·,·
O=C1c2[nH]nc(-c3ccccc3O)c2C(c2cccc(Cl)c2)N1CC1CCCO1 (configuration not stated),0,17%,0%,i,?,1%,10,0%,40µM*
